# In the supplement of paper PMC8728848:
# Shown is part of a subset that was picked to be rich in the strongest signals.
# B1: AMA (Arum maculatun) (protein)
# chain: MAKLLLLLLLPAIVGLAVPRSAAAVGSNYMLSGETLNTDGRLTNGELTLIMQVDCNLVLYHGGWQSNTANNGRDCKLTLTDFGELVIKSGTGSTVWSSGSKQSMKGNYAAVVHPEGRLVIYGPSVFKINPSGAGLNGLPLRNIPLTNNMLFSGQVLYGDGTLSARNHKLVMQGDCNMVLYGGKYGWQSNTHGNGKYCFAMLTHKGELVIRDDDFKSVWSSKSSSKQGDYVFILQDDSLAIIYGPAVFSTGSKKMISMVTN
# Tests used:
# Experiment in all cases: glycan array binding signal (z-score within array); higher = stronger binding
# Details in all cases: glycan notation: IUPAC condensed, linker removed
# [1] = molecular target: Fuc(a1-2)Gal(b1-3)GalNAc(b1-3)Gal
# Procedure, shortened: (§1)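 The binding signal is a Z-score computed within each array. Data were drawn from 3228 arrays in the Consortium for Functional Glycomics database, restricted to those with a known protein sequence. Scores were averaged over arrays of the same protein sequence at different concentrations or buffers, and over linkers, and negative values can be taken as non-binding.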
# [2] = molecular target: Fuc(a1-2)Gal(b1-3)GlcNAc
# Procedure, shortened: as §1
# [3] = molecular target: Fuc(a1-2)Gal(b1-3)GlcNAc(b1-3)Gal(b1-4)Glc
# Procedure, shortened: as §1
# [4] = molecular target: Fuc(a1-2)Gal(b1-3)GlcNAc6S
# Procedure, shortened: as §1
# [5] = molecular target: Fuc(a1-2)Gal(b1-4)Glc6S
# Procedure, shortened: as §1
# [6] = molecular target: Fuc(a1-2)[Gal(a1-3)]Gal(b1-3)GalNAc
# Procedure, shortened: as §1
# [7] = molecular target: Fuc(a1-2)[GalNAc(a1-3)]Gal(b1-3)GlcNAc(b1-6)GalNAc
# Procedure, shortened: as §1
# [8] = molecular target: Fuc(a1-3)GlcNAc
# Procedure, shortened: as §1
# [9] = molecular target: Gal(a1-3)Gal(b1-3)GlcNAc
# Procedure, shortened: as §1
# [10] = molecular target: Gal(a1-3)Gal(b1-3)GlcNAc(b1-6)GalNAc
# Procedure, shortened: as §1
# [11] = molecular target: Gal(a1-4)Gal(b1-3)GlcNAc(b1-2)Man(a1-3)[Gal(a1-4)Gal(b1-3)GlcNAc(b1-2)Man(a1-6)]Man(b1-4)GlcNAc(b1-4)GlcNAc
# Procedure, shortened: as §1
# [12] = molecular target: Gal(a1-6)Glc
# Procedure, shortened: as §1
# [13] = molecular target: Gal(b1-3)Gal(b1-4)GlcNAc
# Procedure, shortened: as §1
# [14] = molecular target: Gal(b1-3)GlcNAc(b1-2)Man(a1-3)[Gal(b1-3)GlcNAc(b1-2)Man(a1-6)]Man(b1-4)GlcNAc(b1-4)GlcNAc
# Procedure, shortened: as §1
# [15] = molecular target: Gal(b1-3)GlcNAc(b1-2)Man(a1-3)[GlcNAc(b1-4)][Gal(b1-3)GlcNAc(b1-2)Man(a1-6)]Man(b1-4)GlcNAc(b1-4)GlcNAc
# Procedure, shortened: as §1
# [16] = molecular target: Gal(b1-3)GlcNAc(b1-3)Gal(b1-3)GlcNAc
# Procedure, shortened: as §1
# [17] = molecular target: Gal(b1-3)[Neu5Ac(a2-6)]GlcNAc(b1-6)Gal(b1-4)Glc
# Procedure, shortened: as §1
# [18] = molecular target: Gal(b1-4)GlcNAc(a1-6)Gal(b1-4)GlcNAc
# Procedure, shortened: as §1
# [19] = molecular target: Gal(b1-4)GlcNAc(b1-2)Man(a1-3)Man(b1-4)GlcNAc(b1-4)GlcNAc
# Procedure, shortened: as §1
# [20] = molecular target: Gal(b1-4)GlcNAc(b1-2)Man(a1-3)[Gal(b1-4)GlcNAc(b1-2)Man(a1-6)]Man(b1-4)GlcNAc(b1-4)GlcNAc
# Procedure, shortened: as §1
# [21] = molecular target: Gal(b1-4)GlcNAc(b1-2)Man(a1-3)[Man(a1-6)]Man(b1-4)GlcNAc(b1-4)GlcNAc
# Procedure, shortened: as §1
# [22] = molecular target: Gal(b1-4)GlcNAc(b1-3)Gal(b1-3)GalNAc
# Procedure, shortened: as §1
# [23] = molecular target: Gal(b1-4)GlcNAc(b1-3)Gal(b1-4)GlcNAc(b1-3)GalNAc
# Procedure, shortened: as §1
# [24] = molecular target: Gal(b1-4)GlcNAc(b1-3)Gal(b1-4)[Fuc(a1-3)]GlcNAc(b1-3)Gal(b1-4)[Fuc(a1-3)]GlcNAc
# Procedure, shortened: as §1
# [25] = molecular target: Gal(b1-4)GlcNAc(b1-3)[Gal(b1-4)GlcNAc(b1-6)]Gal(b1-4)GlcNAc
# Procedure, shortened: as §1
# [26] = molecular target: Gal(b1-4)GlcNAc(b1-3)[GlcNAc(b1-6)]Gal(b1-4)GlcNAc
# Procedure, shortened: as §1
# [27] = molecular target: Gal(b1-4)GlcNAc(b1-6)[Gal(b1-3)]GalNAc
# Procedure, shortened: as §1
# [28] = molecular target: Gal(b1-6)Gal
# Procedure, shortened: as §1
# [29] = molecular target: Gal3S(b1-3)GlcNAc
# Procedure, shortened: as §1
# [30] = molecular target: Gal3S(b1-4)Glc
# Procedure, shortened: as §1
binder,measurement,setting,value
B1,glycan array binding signal (z-score),[1],-0.21
same,glycan array binding signal (z-score),[2],-0.176
same,glycan array binding signal (z-score),[3],-0.22
same,glycan array binding signal (z-score),[4],-0.207
same,glycan array binding signal (z-score),[5],-0.208
same,glycan array binding signal (z-score),[6],-0.211
same,glycan array binding signal (z-score),[7],-0.216
same,glycan array binding signal (z-score),[8],-0.221
same,glycan array binding signal (z-score),[9],-0.21
same,glycan array binding signal (z-score),[10],-0.216
same,glycan array binding signal (z-score),[11],5.86
same,glycan array binding signal (z-score),[12],-0.214
same,glycan array binding signal (z-score),[13],-0.208
same,glycan array binding signal (z-score),[14],3.15
same,glycan array binding signal (z-score),[15],-0.205
same,glycan array binding signal (z-score),[16],-0.207
same,glycan array binding signal (z-score),[17],-0.198
same,glycan array binding signal (z-score),[18],-0.215
same,glycan array binding signal (z-score),[19],-0.215
same,glycan array binding signal (z-score),[20],3.36
same,glycan array binding signal (z-score),[21],0.479
same,glycan array binding signal (z-score),[22],-0.219
same,glycan array binding signal (z-score),[23],-0.149
same,glycan array binding signal (z-score),[24],-0.209
same,glycan array binding signal (z-score),[25],-0.213
same,glycan array binding signal (z-score),[26],-0.227
same,glycan array binding signal (z-score),[27],-0.212
same,glycan array binding signal (z-score),[28],-0.208
same,glycan array binding signal (z-score),[29],-0.209
same,glycan array binding signal (z-score),[30],-0.211
